In all, about 16,000 compounds went through this assay and about 5,700 (36%) were called active. Not shown: some 24% with an inconclusive outcome. The list shows a part of the results. A number with no mark means an inactive call. Calls follow the shape of the dose curve; as a rule, active = well fitted curve in the direction sought with a large enough effect; inconclusive = small, poorly fitted or top-dose-only effect, or effect the other way; inactive = no such curve, though single readings can be large or run the other way.
% is scaled to controls: 0 for no effect and ±100 for the full control effect.

Sequence of Cytochrome P450 1A2 (Homo sapiens) (P05177 whole entry, looked up): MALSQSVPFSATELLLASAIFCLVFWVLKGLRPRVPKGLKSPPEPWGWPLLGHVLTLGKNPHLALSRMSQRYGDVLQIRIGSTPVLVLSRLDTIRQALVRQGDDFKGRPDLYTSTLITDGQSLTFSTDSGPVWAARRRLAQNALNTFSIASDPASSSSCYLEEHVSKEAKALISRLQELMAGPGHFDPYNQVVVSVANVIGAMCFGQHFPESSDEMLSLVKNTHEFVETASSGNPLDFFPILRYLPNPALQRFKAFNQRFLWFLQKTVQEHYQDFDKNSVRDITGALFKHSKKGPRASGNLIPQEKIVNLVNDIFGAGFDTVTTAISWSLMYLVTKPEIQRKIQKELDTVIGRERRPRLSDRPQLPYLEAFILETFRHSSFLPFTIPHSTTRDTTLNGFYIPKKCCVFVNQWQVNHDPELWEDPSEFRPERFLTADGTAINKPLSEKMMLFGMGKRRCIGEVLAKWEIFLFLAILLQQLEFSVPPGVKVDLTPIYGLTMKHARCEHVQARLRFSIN

This assay concerns the target Cytochrome P450 1A2 (Homo sapiens) (UniProt P05177). Put plainly: Cytochrome panel assay with activity outcomes. To be noted: recombinant CYP, pro-luciferin dealkylation, luminescence, p450-cyp1a2; series mostly up to 57.1 µM; activity, negative = inhibition: at the top concentration.
For orientation: AC50 means the concentration giving half of the maximal activity seen. For the molecule `CN(C)c1ccc(-c2nccc(Nc3ccc(F)cc3)n2)cc1`, the AC50 is 0.501 µM (active).
For `CCOC(=O)C1CCCN(C(=O)CSCc2ccccc2)C1` (stereo unspecified), the “activity, negative = inhibition” value is -15.5%.
With `Cc1sc2ncn(CC(=O)NCCCC(=O)N3CCN(c4ncccn4)CC3)c(=O)c2c1C`, the “activity, negative = inhibition” value is -23.7%.
On to `CCNc1ccc(Br)cc(C(=O)/C=C/c2ccc3c(c2)OCO3)c1=O`, for which the concentration at half-maximal activity (AC50) was 22.4 µM (active).
Regarding `O=C(COC(=O)c1cccnc1Cl)c1ccccc1`, the AC50 was 11.2 µM (active).
Same read-out and setting: next, `CCc1ccc(C2=Nn3c(nnc3-c3cccs3)SC2)cc1`: 3.55 µM (active); `CCOC(=O)CSC1=NC(=O)/C(=C\c2ccc(Cl)cc2)S1`: 3.55 µM (active); `CC(C)(C)[Si](C)(C)c1c2c(nc3ccc(OCc4ccccc4)cc13)-c1cccc(=O)n1C2`: 5.01 µM (active).
For the molecule `CCCS(=O)(=O)N1CCCC(C(=O)N2CCN(C(=O)OCC)CC2)C1` (stereo unspecified), the AC50 was 10 µM (active).
Consider `COc1cccc(-c2cc(N(C)Cc3ccco3)ncn2)c1`, for which the AC50 was 0.794 µM (active).
Take `CC(C)(C)NC(=O)C(c1ccccn1)N(C(=O)C1CSC(=O)C1)c1ccc(F)cc1` (stereo unspecified): the “activity, negative = inhibition” value is 2.02%.
For `Clc1ccc2c(c1)N(CCCN1CCCC13CCCCC3)c1ccccc1S2`, the activity, negative = inhibition was -6.18% [at 2.29 µM].
The same measure, in the same setting: next, `COc1cc(C(=O)OCC(=O)Nc2cc(C)on2)cc(OC)c1OC`: -14.8%.
Take `CSc1nsc(SC)c1C(=O)Nc1ccc(C)cc1`: the half-maximal activity concentration (AC50) was 7.08 µM (active).
Regarding `N#C/C(=C\NC(=S)c1ccncc1)c1nc2ccccc2s1`, the concentration at half-maximal activity (AC50) was 3.16 µM (active).
As to `Cc1ccccc1-c1nccc(NCc2cccnc2)n1`, the concentration at half-maximal activity (AC50) was 0.2 µM (active).
`CC(C)CC(=O)Nc1ccc2c(c1)oc1ccccc12`: the AC50 is 0.794 µM (active).
In the case of `CCOc1ccc(CNC(=O)C2CC(=O)N(C3CCCC3)C2)cc1OC` (stereo unspecified), the “activity, negative = inhibition” value is -12.7%.
The same measure, in the same setting: next, `O=P(O)(CCc1ccccc1)C(O)c1ccccc1` (stereo unspecified): 7.23%.
Regarding `Cc1cccc(C)c1NC(=O)COc1cccc(/C=N/NC(=O)C(=O)NCc2ccccc2)c1`, the “activity, negative = inhibition” value is -14.1%.
For the molecule `COc1ccc2[nH]cc(CCNc3ncncc3-c3ccccc3C)c2c1`, the AC50 was 0.631 µM (active).
As to `O=C(O)/C(=C\c1ccccc1)Cc1ccccc1`, the activity, negative = inhibition was -18.4% [at 11.4 µM].
For `CCCc1ncc(C[n+]2ccccc2C)c(N)n1`, the activity, negative = inhibition was -1.54% [at 25.6 µM].
On the same count and under the same terms, next, `NC(=O)CC(c1ccccc1)c1ccco1` (stereo unspecified): -5.54%.
Regarding `O=c1cnc2cnc(Nc3ccccc3)nc2n1Cc1cccs1`, the half-maximal activity concentration (AC50) was 1 µM (active).
With `O=C(NCCc1ccc(Cl)cc1)c1ncn[nH]1`, the AC50 was 20 µM (active).
With `Cc1cc(N2CCN(C)CC2)n2nc(-c3ccc(Cl)cc3)nc2n1`, the activity, negative = inhibition is -14.3% [at 11.4 µM].
For the molecule `COc1ccc(Oc2ncc3nc(C)c(=O)n(Cc4cccs4)c3n2)cc1`, the AC50 is 10 µM (active).
Turning to `COc1ncc2ncc(=O)n(C3CC3)c2n1`, the AC50 is 10 µM (active).
On to `O=C(c1ccccc1)c1ccc(OCCn2cnc3ccccc3c2=O)cc1`, for which the “activity, negative = inhibition” value is -15.9%.
For the molecule `CC[C@H]1C2=C3C(CC[C@H]4C(OCc5ccc(F)cc5C(F)(F)F)OC[C@](C)([C@@H]34)N(C(=O)OC(C)(C)C)C2)C2COC(=O)OCC21` (stereo partly specified), the “activity, negative = inhibition” value was -14.8%.
The same measure, in the same setting: next, `CC[C@@]1([N+](=O)[O-])C[C@H]2C=C[C@@H]1C2`: -12.9% [at 2.29 µM].
In the case of `O=C(NCCc1ccc(Cl)cc1)Nc1cccc(Cl)c1`, the half-maximal activity concentration (AC50) was 4.47 µM (active).
For the molecule `Cc1ccc(C(=O)NCCNC(=O)CN2CCOCC2)cc1`, the “activity, negative = inhibition” value is -27.7%.
On the same count and under the same terms, next, `O=C(c1csnn1)N1CCC2(CC1)CN(c1ccccn1)C2`: -12%.
On to `CC1=C(C(=O)O)N2C(=O)[C@@H](NC(=O)[C@@H](N)C3=CCC=CC3)[C@@H]2SC1`, for which the “activity, negative = inhibition” value is -0.757%.
Same read-out and setting: next, `CS(=O)(=O)N1CCC2(CCN(Cc3ccncc3)CC2)CC1`: 7%.
As for `Nc1nc2c(nc(Br)n2[C@@H]2O[C@H]3COP(=O)(O)O[C@@H]3[C@H]2O)c(=O)[nH]1`, the “activity, negative = inhibition” value is 1.91%.
The same measure, in the same setting: next, `COc1ccc2c(c1)c(CC(=O)OCC(=O)O)c(C)n2C(=O)c1ccc(Cl)cc1`: -15.1% [at 25.6 µM].
For the molecule `CCN(CC)CCOC(=O)c1cc(Cl)c(N)cc1OC`, the AC50 is 12.6 µM (active).
The same measure, in the same setting: next, `CCc1ccc2c(c1)c(N=NC1=NC(=O)CS1)c(O)n2CC`: 1.41 µM (active); `O=C(CCNC(=O)c1ccccc1)OCN1C(=O)c2ccccc2C1=O`: 2.24 µM (active); `CN(C)c1ccc(-c2cncnc2-n2ccnc2)cc1`: 2.51 µM (active).
As for `COc1cc(NC(=S)NC(=O)c2c(OC)cccc2OC)ccc1NC(=O)c1cccs1`, the “activity, negative = inhibition” value was -10.4%.
Take `COc1cccc(Nc2ncc3ncc(=O)n(CCC#N)c3n2)c1`: the half-maximal activity concentration (AC50) is 1 µM (active).
For the molecule `CN1C(=O)OC(C)(C)C1=O`, the activity, negative = inhibition is -1.91% [at 25.6 µM].
Same read-out and setting: next, `OCCN(CCO)c1ncnc2nc[nH]c12`: -9.2% [at 11.4 µM].
Turning to `O=C(NCCCN1CCCC1=O)c1ccc(CNS(=O)(=O)c2ccc(F)cc2)cc1`, the “activity, negative = inhibition” value is -4.99%.
As to `O=C(CN1CCN(S(=O)(=O)c2ccc(F)cc2)CC1)Nc1ccc(Cl)c(C(F)(F)F)c1`, the “activity, negative = inhibition” value is -20.6%.
The same measure, in the same setting: next, `Cc1noc(NS(=O)(=O)c2cccc3c(N(C)C)cccc23)c1C`: -11.1%; `CCCC[C@@H]1C[C@H]1C(NC(=O)Cc1ccccc1)c1ccc(-c2ccccc2)cc1` (stereo partly specified): -13%.
Consider `O=C(N/N=C1\CCCc2ccccc21)c1ccc([N+](=O)[O-])cc1Cl`, for which the half-maximal activity concentration (AC50) was 15.8 µM (active).
On the same count and under the same terms, next, `Cc1ccc(NC(=S)Nc2nc(CC(=O)Nc3ccccc3)cs2)cc1`: 2.24 µM (active); `Cn1c(=O)c2cn(-c3ccccc3)cc2n(C)c1=O`: 1.78 µM (active).
On to `O=C1C2CCCN2C(c2ccc(F)cc2)N1c1nccs1` (stereo unspecified), for which the half-maximal activity concentration (AC50) is 3.16 µM (active).
In the case of `CCOC(=O)N1CCN(c2nc(-c3cccs3)cc(C(F)(F)F)n2)CC1`, the AC50 is 2.82 µM (active).
The same measure, in the same setting: next, `Cc1cc(C(=O)N/N=C/c2cccc([N+](=O)[O-])c2)c(C)o1`: 1.41 µM (active).
On to `O=S(=O)(c1cnccc1N1CCN(/N=C/c2ccccc2)CC1)N1CCCCC1`, for which the “activity, negative = inhibition” value was -18.1%.
The same measure, in the same setting: next, `CC1=NN(c2ccc(S(=O)(=O)O)cc2)C(=O)/C1=C\c1ccc(Cl)cc1`: -8.89% [at 2.29 µM].
Consider `COc1ncc2ncc(=O)n(C[C@H]3CCCO3)c2n1`, for which the half-maximal activity concentration (AC50) is 15.8 µM (active).
As to `CC(C)(C)NC(=O)CSC(=Nc1ccc(F)cc1)NC#N`, the AC50 is 2.51 µM (active).
`COc1ccc(CN2CN=C(Nc3nc4ccccc4s3)NC2)cc1`: the concentration at half-maximal activity (AC50) is 12.6 µM (active).
With `Clc1ccc(COc2ccccn2)cc1Cl`, the “activity, negative = inhibition” value is -26.5%.
Still for that read-out and setting: next, `Cc1ccc(C)c(S(=O)(=O)N2CCC(c3nc4c(nnn4Cc4ccc(F)cc4)c(=O)[nH]3)CC2)c1`: -22.9%.
With `Nc1nc(-c2cccc([N+](=O)[O-])c2)cc(-c2cc(-c3cccc([N+](=O)[O-])c3)nc(N)n2)n1`, the activity, negative = inhibition is 0.313% [at 2.29 µM].
`Cc1ccccc1OCCNC(=O)c1ccccc1Sc1ccccc1C#N`: the AC50 is 14.1 µM (active).
Same read-out and setting: next, `O=C(Oc1cccc(Br)c1)c1cccnc1`: 12.6 µM (active); `COc1ccc2[nH]cc(CCNc3cc(-c4cccnc4)ncn3)c2c1`: 3.16 µM (active); `c1ccc(CCc2cccnc2)nc1`: 0.398 µM (active).
Consider `Cc1ccc(C(C(=O)NCc2ccco2)N(C(=O)CNC(=O)c2cccs2)c2ccc(C)cc2)cc1` (stereo unspecified), for which the “activity, negative = inhibition” value was -2.44%.
Same read-out and setting: next, `CSc1nc2n(n1)C(c1cccc(F)c1)C(C(=O)Nc1ccc(C)cc1C)=C(C)N2` (stereo unspecified): 1.58%.
On to `CCS(=O)(=O)N1CCC(C(=O)NCCCN2CCCC2)CC1`, for which the “activity, negative = inhibition” value is 15%.
As to `CCCCN1C(=O)CN(CCc2ccccc2)C(=O)C1c1ccc(OC)cc1` (stereo unspecified), the “activity, negative = inhibition” value was -13.8%.
With `Cc1cccc(C)c1NC(=O)C(c1ccc(Cl)cc1Cl)N1CCCCC1` (stereo unspecified), the “activity, negative = inhibition” value was -22.8%.
`CCn1c(SCc2nc3ccccc3[nH]2)nnc1-c1ccc(OC)cc1`: the AC50 was 25.1 µM (active).
On the same count and under the same terms, next, `O=[N+]([O-])c1ccc(N2CCCC2)cc1NCc1ccccc1`: 0.794 µM (active).
For the molecule `O=C(O)[C@@H](O)[C@@H](O)[C@@H](O)[C@@H](O)C(=O)O` (tested in a mixture with another compound), the activity, negative = inhibition was -1.46% [at 25.6 µM].
Regarding `O=C(Cc1ccccc1)Nc1nc(=O)c2ccccc2s1`, the AC50 is 2.24 µM (active).
Take `O=C1[C@H]2[C@H]3[C@H](O)[C@H](O)C/C(=N/OC[C@@H](O)COCc4ccco4)[C@@H]3CC[C@@H]2C(=O)N1Cc1ccc2c(c1)OCO2`: the activity, negative = inhibition is -3.61% [at 11.4 µM].
On the same count and under the same terms, next, `O=S(=O)(O)C1CCNCC1`: 7.71%; `NCCSC[C@H](N)C(=O)O`: -0.987% [at 11.4 µM].
On the same count and under the same terms, next, `CC(C)(C)c1cccc(Oc2nn[nH]n2)c1`: -3.32%.
As to `COc1cccc(NC(=S)NNC(=O)C(C)n2nc(C)c([N+](=O)[O-])c2C)c1` (stereo unspecified), the “activity, negative = inhibition” value was -23.7%.
Turning to `O=c1[nH]n(-c2cccc(Cl)c2)c2ncccc12`, the AC50 was 5.01 µM (active).
The same measure, in the same setting: next, `N#C/C(=C\c1ccc(O)c(O)c1)C(=O)NCCc1ccccc1`: 10 µM (active).
On the same count and under the same terms, next, `COc1cccc(/C(O)=C2/C(=O)C(=O)N(c3cc(C)on3)C2c2cccs2)c1` (stereo unspecified): “inactive”; `CNc1cc(NS(=O)(=O)c2ccc(N)cc2)nc(NC)n1`: “inactive”.
On to `CCOC(=O)CCN1C(=O)[C@H]2[C@@H]3[C@H](O)C=CC(=O)[C@H]3CC[C@H]2C1=O`, for which the activity, negative = inhibition is -6.05% [at 11.4 µM].
Same read-out and setting: next, `NC(=O)C1(N2CCCCC2)CCN(C(=S)Nc2ccc(Cl)cc2)CC1`: -4.97%.
The same measure, in the same setting: next, `CO[C@H]1COC(=O)CCC[C@@H](C)[C@H](OC)COC(=O)[C@H]2CCCN2C(=O)C/C=C\[C@@H]1C`: -4.29% [at 11.4 µM].
On to `O=c1c(-c2ccc(F)cc2)nc2cnc(N3CCNCC3)nc2n1-c1ccccc1`, for which the AC50 was 10 µM (active).

The values above are taken from PubChem BioAssay AID1851 (National Center for Advancing Translational Sciences (NCATS), 2009).
